For 7 molecules, growth results are on record in PubChem BioAssay (NCI).

The structures appear in SMILES notation. The panel holds about 83,000 compounds, 20% with a hit somewhere; the sample as a whole holds those more often.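 Note: values are percent growth. 100 is the growth of untreated cells, values between 100 and 0 indicate rising inhibition; between -100 and 0 indicates cell death.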 Unmarked numbers belong to inactive results. Calls of active or inactive are those of the source. How the source made its calls: active means growth percent below 10; inactive means the rest.

What all share (experiment): NCI-60 one-dose screen, 48 h (100 = growth as untreated, 0 = no growth, -100 = all killed)
Holding throughout (settings): 10 µM unless noted

Test [1] has as its system NCI-H23 lung.
In test [2] the test system is NCI-H226 lung.
Test [3] deals with NCI-H322M lung.
Test [4] relates to HOP-62 NSCLC.
Test [5] relates to NCI-H460 lung.
Test [6] relates to HOP-92 NSCLC.
The subject of test [7] is NCI-H522 lung.
The test system of test [8] is A549/ATCC NSCLC.
Test [9] deals with 786-0 renal.
For test [10], the system named is COLO 205 colon.
For test [11], the system named is DU-145 prostate.
Test [12] relates to K-562 leukemia.
Test [13] relates to MALME-3M melanoma.
The subject of test [14] is MDA-MB-231 breast.
Test [15] concerns RXF 393 renal.
The subject of test [16] is SF-268 CNS.
Test [17] relates to SF-295 CNS.
The subject of test [18] is SF-539 CNS.
In test [19] the test system is UACC-257 melanoma.
Test [20] relates to M14 melanoma.

For the molecule `COc1ccc(CNc2nc3ccccc3c3c(=O)c4ccccc4sc23)cc1OC`, the growth in test [1] is 80.9%; in test [2] it was 75.6%; in test [3] it was 80.6%; in [4] it was 79.8%; in test [5], 63.3%; in test [6] it was 42.8%. Also, the growth in [7] was 77.4%; in [8], 61.6%; in [9], 76.8%; in [10] it was 79.4%; in test [11], 74%; in test [12] it was 69.3%. In addition, the growth is 66.6% in [13]; 61.5% in test [14]; 61% in test [15]; 78.7% in test [16]; 68.3% in test [17]; 81% in [18]. In addition, the growth in test [19] was 88.6%; in test [20], 86.2%.
`CC(C)C(=O)Nc1nc2c(s1)CCCc1ccn(S(=O)(=O)c3ccccc3)c1-2`: the growth in [1] is 86.8%; in [2], 94%; in [3] it was 90%; in [4] it was 90.6%; in test [5], 103%; in test [6], 112%. Besides, the growth in test [7] is 70.5%; in [8], 82.3%; in test [9] it was 89.9%; in test [10], 110%; in test [11], 98.8%; in test [12], 73.8%. The growth in [13] is 114%; in test [14], 108%; in test [15] it was 119%; in test [16], 99.2%; in test [17], 90.6%; in [18], 100%. Also, the growth was 93.7% in test [19] and 96.9% in [20].
With `C=C1C(=O)O[C@H]2[C@H]1CC/C(COC(=O)OC/C1=C/CC[C@@]3(C)O[C@H]3[C@H]3OC(=O)[C@@H](CN(C)C)[C@@H]3CC1)=C\CC[C@@]1(C)O[C@@H]21`, the growth is 47.6% in test [1]; -49.6% (active) in test [2]; 88% in test [3]; 89.2% in test [4]; 80.1% in test [5]; -51.8% (active) in [6]. Also, the growth in [7] is -48.5% (active); in [8] it was 73.4%; in test [9], -49.7% (active); in test [10], -43.2% (active); in test [11], 15.3%; in [12] it was 1.85% (active). For the same molecule, the growth in [13] is -34.7% (active); in test [14] it was -10.4% (active); in test [15], -81.5% (active); in [16], 63.1%; in test [17], 94.7%; in [18], -12.1% (active). Moreover, the values for the growth in test [19] and in [20] were -28% (active) and -22.9% (active), respectively.
`O=C(Nc1cccc([N+](=O)[O-])c1)c1ccc2ccccc2c1O`: the growth was 41.6% in [1]; 76.9% in [2]; 105% in [3]; 53% in test [4]; 50.2% in test [5]; 6.8% (active) in test [6]. Besides, the growth in test [7] is -8.09% (active); in [8], 68.1%; in [9], 40.4%; in test [10] it was 110%; in test [11], 79.3%; in [12], 45.6%. The growth is 20.5% in test [13]; 82.2% in [14]; 37.5% in [15]; 71.7% in [16]; 57.1% in test [17]; 55.2% in test [18]. In addition, the growth in [19] is 14.5%; in [20], 49.8%.
On to `COc1cc2ncn3c(=O)c4c5c(sc4nc3c2cc1OC)CCCCC5`, for which the growth in test [1] was 89.3%; in [2], 74.5%; in test [3], 90.9%; in test [4], 91%; in test [5] it was 99.5%; in [6] it was 81.9%. The growth in test [7] was 99.9%; in test [8] it was 104%; in test [9], 106%; in test [10] it was 98%; in test [11], 111%; in test [12] it was 97.3%. In addition, the growth in test [13] was 93.7%; in test [14] it was 91.7%; in test [15] it was 105%; in test [16], 93.7%; in [17], 105%; in test [18] it was 100%. Also, the growth in test [19] was 105%; in test [20], 106%.
In the case of `CC(C)(C)NCC(O)COc1c(Br)c(Br)c(Br)c2c1OC(C)(C)C2` (stereo not given), the growth was -0.995% (active) in [1]; 42.5% in test [2]; -19.3% (active) in [3]; -84.9% (active) in test [4]; -63.7% (active) in test [5]; -57.7% (active) in test [6]. In addition, the growth in test [7] is -76.8% (active); in [8] it was -71.9% (active); in test [9] it was -91.6% (active); in test [10], -58.3% (active); in [11], -59.5% (active); in test [12] it was -34.9% (active). Moreover, the growth in test [13] was -82.8% (active); in [14], -65.6% (active); in test [15], -52.5% (active); in test [16], 4.14% (active); in [17] it was -63% (active); in test [18] it was -84.5% (active). The results for the growth in test [19] and in [20] were 107% and -72.6% (active), respectively.
Turning to `COC(=O)Nc1nc2ccc(Sc3ccccc3)cc2[nH]1`, the growth was 32.7% in [1]; 19.9% in test [2]; 55.4% in [3]; 29.4% in test [4]; 6.37% (active) in [5]; 54.2% in test [6]. Moreover, the growth was 13.4% in test [7]; 13.4% in test [8]; 33.7% in test [9]; -14.7% (active) in [10]; 17.5% in [11]; 5.33% (active) in test [12]. Also, the growth in test [13] is 41.9%; in test [14], 45.6%; in test [15] it was 15%; in [16], 37.8%; in [17] it was -16.1% (active); in test [18] it was 0.846% (active). Moreover, the growth in test [19] is 52.1%; in test [20] it was 8.93% (active).
